PubChem BioAssay AID1508622 (National Center for Advancing Translational Sciences (NCATS), 2021)

assay: Confirmatory qHTS for Identification of Small Molecule Activators of Huntingtin-Antisense Promoter Activity; conditions: HEK293 HTT-AS promoter firefly luciferase reporter, 24 h; series mostly up to 57.5 µM; activity change, positive = activation: at the top concentration; active means well fitted activation curve with a large enough effect; inconclusive means small, poorly fitted or top-dose-only effect; inactive means no such curve, though single readings can be large or run the other way
Procedure, shortened: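 2,500 luciferase reporter HEK293 cells/well; 24 h culture; cpds up to 57.5 uM final, PTC124 50 uM ctrl; 24 h, 37C; Dual-Glo FLuc reagent, 10 min RT; lum. Norm.: vehicle 0%, zero RLU -100%.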

Activity change, positive = activation, inactive:
Cc1ccccc1C(=O)NCc1ccc2c(c1)CCN2C(=O)c1ccccc1 -51%
CCCN(c1ccccc1CC)S(=O)(=O)c1ccc2c(c1)CC(C)N2C(=O)C1CC1 (centres undefined) -79.9%
Cc1oc(-c2ccc(C(=O)NCc3ccccc3Cl)cc2)nc1CN1CCc2ccccc21 -78.9%
CC(C)c1ccc(NC(=O)c2cnc3sc(N4CCCC4)nn3c2=O)cc1 -66.8%
CCc1ccc(NC(=O)c2cc(S(=O)(=O)N3CCCCCC3)ccc2F)cc1 -22.9%
O=C(Cn1cc(S(=O)(=O)Cc2ccccc2F)c2ccccc21)Nc1ccc(F)c(Cl)c1 -56.5%
Cc1ccc(C)c(N2CCN(C(=O)C3CCCN(S(=O)(=O)c4ccc5c(c4)oc(=O)n5C)C3)CC2)c1 (centres undefined) -48.5%
CCCc1cc(N2CCN(c3ccccc3F)CC2)n2cnnc2n1 -69.4%
COCCN1C(=O)c2[nH]nc(-c3ccccc3O)c2C1c1ccc(OCc2ccccc2)c(OC)c1 (centres undefined) -22.5%
